From PubChem
Most compounds without a hit are left out; they make up all but 10% or so of the library.
FLuc inh-1: Photinus pyralis luciferase inhibition; P08659; purified P. pyralis luciferase, luminescence, biochemical; Potency, µM (titrated, usually from 115 µM), actives largely listed as inhibitors; hit rate 2.5% among 76,000; AID 1347043; note: % is set by controls: 0 for no effect and ±100 for the full control effect; nearly all actives have a fitted effect of over 65% in size
Target sequence (P08659 whole entry, looked up): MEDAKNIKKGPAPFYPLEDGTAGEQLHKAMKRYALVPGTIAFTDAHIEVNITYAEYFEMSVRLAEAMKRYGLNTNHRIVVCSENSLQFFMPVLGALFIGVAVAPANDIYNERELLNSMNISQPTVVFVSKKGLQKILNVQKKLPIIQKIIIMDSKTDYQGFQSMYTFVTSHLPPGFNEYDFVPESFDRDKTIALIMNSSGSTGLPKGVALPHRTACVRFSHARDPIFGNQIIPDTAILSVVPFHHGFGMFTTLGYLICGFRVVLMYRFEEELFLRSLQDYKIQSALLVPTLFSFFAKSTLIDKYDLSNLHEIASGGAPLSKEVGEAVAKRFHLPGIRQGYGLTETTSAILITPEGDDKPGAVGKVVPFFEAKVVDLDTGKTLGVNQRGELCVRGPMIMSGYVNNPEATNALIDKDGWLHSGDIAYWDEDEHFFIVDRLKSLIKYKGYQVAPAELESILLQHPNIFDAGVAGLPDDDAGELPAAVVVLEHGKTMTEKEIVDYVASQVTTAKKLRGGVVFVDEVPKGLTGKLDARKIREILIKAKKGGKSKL
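Purified 10nM P. pyralis luciferase with 10uM D-luciferin and 10uM ATP in 50mM Tris acetate pH 7.5, 10mM Mg acetate, 0.01% Tween-20, 0.05% BSA. qHTS titration; luminescence read by CCD imager.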
HEK cytotox: HEK 293 cell cytotoxicity. HEK 293 viability, ATP luminescence (CellTiter-Glo), 48-72 h. Potency, µM (highest dose often 115 µM), inactives show top-dose activity change, negative = cytotoxicity, usual class: inhibitors. AID 1345083. hit rate 6.6% among 94,000; note: % is set by controls: 0 for no effect and ±100 for the full control effect; nearly all actives have a fitted effect of over 60% in size
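Read-out: CellTiter-Glo ATP luminescence. Cells: HEK 293, 250 cells/well. Exposure: 48 or 72 hr, 37 degree Celsius.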
hNpr1 antagonist: antagonists of human natriuretic peptide receptor Npr1; HEK293 hNpr1 GloSensor cGMP, ANP-stimulated luminescence; Potency, µM (top dose mostly 46.3 µM), without a hit: top-dose activity change, negative = inhibition, most hits filed as inhibitors; hit rate 1.6% among 76,000; calls by dose curve; note: % is set by controls: 0 for no effect and ±100 for the full control effect; nearly all actives have a fitted effect of over 60% in size
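HEK293 cells stably expressing human Npr1 and cGMP GloSensor pGS-40F, loaded 2 h with 2% GloSensor reagent, given compound 30 min at room temperature. Luminescence read before and 20 min after 0.1 nM hNppA.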
NIH3T3 tox: NIH 3T3 cell cytotoxicity | NIH 3T3 viability, CellTiter-Glo ATP luminescence, 48-72 h | AID 1345082 | hit rate 4.3% among 94,000 | Potency, µM (titrated, usually from 96.7 µM), for the others: at the top dose activity change, negative = cytotoxicity, hits mostly inhibitors; note: % is set by controls: 0 for no effect and ±100 for the full control effect; nearly all actives have a fitted effect of over 55% in size
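NIH 3T3 cells at 400 cells/well received 23 nL of compound by pintool and were incubated 48 or 72 h at 37 °C. Viability was read as ATP-coupled CellTiter-Glo luminescence.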
GPT2 inh: GPT2 alanine aminotransferase inhibition; Recombinant GPT2, coupled pyruvate oxidase/HRP Amplex Red fluorescence; Potency, µM (top dose mostly 57.7 µM), without a hit: top-dose activity change, negative = inhibition, most hits filed as inhibitors; hit rate 0.25% among 100,000; AID 1671188; note: % is set by controls: 0 for no effect and ±100 for the full control effect; nearly all actives have a fitted effect of over 60% in size
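Fluorescence read-out: pyruvate from GPT2 turnover coupled to pyruvate oxidase, HRP and Amplex Red (0.2mM ThPP, 0.2U/mL PO and HRP, 50uM Amplex final). Substrates 250uM a-KG, 2mM L-alanine; enzyme 10ng/uL; 30 min RT.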
FLuc SDR -ATP: stabilizes firefly luciferase without ATP; Purified FLuc-C-HiBiT, Nano-Glo HiBiT luminescence, no ATP; Potency, µM (series often up to 32.7 µM), inactives show at the top dose activation (signal gain), hits mostly activators; shares compounds with FLuc inh-1; hit rate 7.8% among 1,300; note: nearly all actives have a fitted effect of over 55% in size
FLuc SDR ATP: stabilizes firefly luciferase with ATP present. hit rate 8.7% among 1,300. Potency, µM (highest dose often 32.7 µM), for the others: at the highest dose activation (gain of signal), actives largely listed as activators. shares compounds with FLuc inh-1. purified FLuc-C-HiBiT + ATP, HiBiT complementation luminescence;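 note: signal reports ligand binding via conformational change of the enzyme rather than luciferase catalysis; % of control where 0% means no effect; nearly all actives have a fitted effect of over 55% in size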
FLuc inh-2: blocks firefly luciferase enzymatic activity. hit rate 42% among 1,300. Potency, µM (top dose mostly 32.7 µM), without a hit: at the top dose activity change, negative = inhibition, usual class: inhibitors. purified FLuc-C-HiBiT enzyme, luciferin luminescence. AID 1963320. shares compounds with FLuc inh-1; note: % is set by controls: 0 for no effect and ±100 for the full control effect; nearly all actives have a fitted effect of over 70% in size
Numbers without * were called inactive; i = inactive; ? = inconclusive; · = no result given; [ ] = another dose, or the depositor's remark. Unless noted, calls come from the whole dose curve; as a rule, active = well fitted curve in the direction sought with a large enough effect; inconclusive = small, poorly fitted or top-dose-only effect, or another doubt; inactive = no such curve, though single readings can be large; an effect the other way counts as inactive or inconclusive. Potency is the fitted concentration of half-maximal effect.

SMILES	FLuc inh-1	HEK cytotox	hNpr1 antagonist	NIH3T3 tox	GPT2 inh	FLuc SDR -ATP	FLuc SDR ATP	FLuc inh-2
COc1ccccc1CN[C@H]1CCCN[C@H]1c1ccccc1	·	·	·	·	i	·	·	·
COc1ccccc1Nc1ccnc(N2CCCC(C(=O)N3CCOCC3)C2)n1 (stereo not drawn)	·	?	·	-42%	i	·	·	·
CCOC(=O)c1ccc(NC(=O)CSc2nnc(CNC(=O)c3ccc(OC)cc3)n2CC)cc1	·	·	·	·	·	15%	11%	?
O=C(NCC(F)F)c1ccc2nnc(C3CCOCC3)n2c1	·	-5%[172 µM]	·	-21%[138 µM]	·	·	·	·
COc1ccc(-c2nc3ccccc3s2)cc1NC(=O)c1ccccc1F	·	·	·	·	·	15%	7%	-16%
CCc1ccc(Nc2nc(-c3ccccc3F)no2)cc1	2.5µM*	?	13µM*	?	-14%	20%	19%	6.2µM*
Oc1ccc(Cl)cc1CN1CCOc2c(O)cc(-c3nc4ccccc4s3)cc2C1	·	·	·	·	·	15%	10%	-3%
Cc1ccc(C(=O)Nc2cccc(C(=O)O)c2)cc1	·	·	·	·	·	12µM*	0.05µM*	0.056µM*
Cc1ccccc1NC(=O)c1cnc2c(c1)N(C(=O)Cc1cn(C)c3ccccc13)CCC2	i	?	-15%[70.6 µM]	?	-15%[88.5 µM]	·	·	·
CCc1ccccc1Nc1nc(-c2cccc(OC)c2OC)no1	14µM*	?	-20%	?	i	21%	13%	?
COc1cccc(-c2ncc3c(n2)OCCN(Cc2ccccc2)C3=O)c1	2.8µM*	?	?	?	3%[88.5 µM]	24%[49.3 µM]	?	?
Cc1ccccc1C(=O)NC1CCCN(CCn2nc3n(c2=O)CCCC3)C1 (stereo not drawn)	·	-4%	·	-7%	·	·	·	·
O=C(O)c1cccc2c1CCN2C(=O)c1ccccc1	2.5µM*	-26%	-28%	-7%	i	15%	?	3.9µM*
CCNC(=O)N[C@@H]1C=C[C@@H](c2c(C)nn(-c3ccc(C(F)(F)F)cc3)c2C)C1	1.6µM*	22µM*	25µM*	?	-25%[88.5 µM]	25%[49.3 µM]	?	14µM*
c1cncc(Nc2cc3c(cn2)CN(Cc2cnc[nH]2)CCN3)c1	·	·	·	·	·	11%	9%	-8%
CCOc1ccccc1C(=O)N1CCN(C(=O)c2nnn3c2COC(c2ccccc2)C3)CC1 (stereo not drawn)	i	?	0%	-18%	5%	·	·	·
COc1ccc(OC)c(CN2CCOc3ccc(C(=O)NCc4ccc(C)cc4)cc3C2)c1	i	?	-15%	?	i	13%	9%	-1%
CCN1c2cc(C(=O)Nc3ccc(OC)c(F)c3)ccc2C(=O)N2CCCCCC21 (stereo not drawn)	i	?	-19%	?	i	·	·	·
COCc1nnc(NC(=O)C2c3ccccc3C(=O)N(CC(C)C)C23CCCC3)s1 (stereo not drawn)	i	?	1%	?	i	·	·	·
CCOc1ccc(-c2cc(CCCC(=O)NCCc3ccc(OC)c(OC)c3)no2)cc1	·	·	·	·	·	19%	?	?
O=C(Nc1ccc(Oc2ccccc2)cc1)O[C@@H]1CO[C@H]2[C@@H]1OC[C@@H]2Nc1nccc(-c2cccs2)n1	i	-11%	-6%	-22%	i	·	·	·
CCOc1ccc(-c2cc3c(=O)n(CCNC(=O)c4cccc5[nH]ccc45)ccn3n2)cc1	7.9µM*	22µM*	-27%	28µM*	-12%	?	?	5.6µM*
CSC(=S)Nc1ccc(-c2nc3ccc(C)cc3s2)cc1	·	·	·	·	·	25%	19%	2.5µM*
CCCn1c(C)cnc1C1CCN(S(=O)(=O)c2cnn(CC)c2)C1 (stereo not drawn)	·	-4%	·	-29%	-19%	·	·	·
O=C(Nc1ncc(-c2ccccc2)c2c1OCC2)c1ccccc1	5.6µM*	?	-23%[70.6 µM]	?	4%[88.5 µM]	16%[49.3 µM]	20%[49.3 µM]	?
SMILES	FLuc inh-1	HEK cytotox	hNpr1 antagonist	NIH3T3 tox	GPT2 inh	FLuc SDR -ATP	FLuc SDR ATP	FLuc inh-2
O=C(NCCc1ccc(Cl)cc1)C1CCN(c2nc3ncccc3o2)CC1	·	?	·	?	i	·	·	·
O=C(c1ccc(F)cc1)N1CCn2c(nnc2C2CC2)C1	i	-1%[172 µM]	2%[70.6 µM]	-22%[138 µM]	-7%[88.5 µM]	12%[49.3 µM]	9%[49.3 µM]	1%[49.3 µM]
CS(=O)(=O)N1CCC(c2nc(CCOCC3CC3)no2)C1 (stereo not drawn)	·	i	·	3%	i	·	·	·
CCC(=O)Nc1cc2nn(-c3ccc(C)cc3)nc2cc1C	·	·	·	·	·	?	?	0.39µM*
C=CCOc1c(OC)ccc2c1CN(CCOC)C(=O)CCN2CC(O)Cc1ccccc1 (stereo not drawn)	·	?	·	-19%	·	·	·	·
CC1(NC(=O)C2CC2)CN(Cc2nc(-c3ccccc3)cs2)C1	13µM*	-29%[172 µM]	?	?	-20%[88.5 µM]	16%[49.3 µM]	13%[49.3 µM]	?
Cc1cccc(NC(=O)CN2C(=O)NC(c3ccc(Cl)cc3)C3=C2COC3=O)c1C (stereo not drawn)	i	?	-15%	?	i	·	·	·
COc1ccc(NC(=O)O[C@@H]2C=C[C@H](c3c(C)nn(-c4ccc(C)c(Cl)c4)c3C)C2)cc1	i	?	-3%	?	1%	·	·	·
COc1ccc(Cn2c(=O)c(C(=O)N3CCN(C(=O)c4ccccc4Cl)CC3)nc3cccnc32)cc1	·	-20%	·	-13%	·	·	·	·
CNC(=O)c1cc(C2CC2)nc2onc(C3CCN(C(=O)c4ccccc4Cl)CC3)c12	·	?	·	-28%	·	·	·	·
COc1ccc(-c2cc(N3CCN(C(=O)Cc4ccc(Br)cc4)CC3)n[nH]2)cc1	i	1%	?	i	-3%	·	·	·
CCOC(=O)[C@@H]1CN(C(=O)COc2ccccc2)[C@H]2c3ccc(OC)cc3O[C@@H]12	·	-10%	·	?	·	·	·	·
COc1ccccc1NC(=O)CN1C(=O)CC(c2ccc(C)c(C)c2)=Nc2ccccc21	·	·	·	·	·	19%	15%	?
COc1ccc(-c2n[nH]c3c2CC(=O)N(Cc2ccccn2)C3)cc1F	i	?	0%[70.6 µM]	?	4%[88.5 µM]	·	·	·
Cc1ccc(OCC(=O)c2ccc3c(c2)N(CCCC(=O)N2CCOCC2)C(=O)CO3)cc1C	i	?	-9%	-15%	-9%	·	·	·
COc1ccc(NC(=O)c2cc3c(=O)[nH]c(C)cn3n2)cc1OC	7.1µM*	?	0%	-19%	i	?	?	9.9µM*
